Key:
[1] = target: Tyrosine-protein kinase SYK (Homo sapiens) (UniProt P43405); conditions: at 10 µM
[2] = target: T1, Mitogen-activated protein kinase kinase kinase 7 (Homo sapiens) (UniProt O43318); conditions: at 1 µM
T1 sequence (whole entry): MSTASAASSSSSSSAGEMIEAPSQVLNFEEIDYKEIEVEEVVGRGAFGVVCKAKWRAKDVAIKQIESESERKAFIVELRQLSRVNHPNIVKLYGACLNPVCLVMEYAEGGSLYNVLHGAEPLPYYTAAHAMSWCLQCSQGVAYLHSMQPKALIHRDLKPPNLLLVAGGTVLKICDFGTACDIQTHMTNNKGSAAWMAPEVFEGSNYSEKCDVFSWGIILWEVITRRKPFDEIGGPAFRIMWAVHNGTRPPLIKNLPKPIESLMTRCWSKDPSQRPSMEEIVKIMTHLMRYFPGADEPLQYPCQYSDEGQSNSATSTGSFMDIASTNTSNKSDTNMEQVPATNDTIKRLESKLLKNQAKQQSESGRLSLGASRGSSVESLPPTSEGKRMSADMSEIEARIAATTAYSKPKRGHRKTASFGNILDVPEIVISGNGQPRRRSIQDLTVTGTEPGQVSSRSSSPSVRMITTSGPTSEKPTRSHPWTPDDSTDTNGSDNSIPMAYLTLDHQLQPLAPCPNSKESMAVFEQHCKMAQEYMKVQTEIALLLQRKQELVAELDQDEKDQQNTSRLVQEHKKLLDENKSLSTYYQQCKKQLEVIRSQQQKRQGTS

[3] = target: T1, Mitogen-activated protein kinase kinase kinase 7 (Homo sapiens); conditions: at 10 µM
[4] = target: T2, Serine/threonine-protein kinase TAO1 (Homo sapiens) (UniProt Q7L7X3); conditions: at 1 µM
T2 sequence (whole entry): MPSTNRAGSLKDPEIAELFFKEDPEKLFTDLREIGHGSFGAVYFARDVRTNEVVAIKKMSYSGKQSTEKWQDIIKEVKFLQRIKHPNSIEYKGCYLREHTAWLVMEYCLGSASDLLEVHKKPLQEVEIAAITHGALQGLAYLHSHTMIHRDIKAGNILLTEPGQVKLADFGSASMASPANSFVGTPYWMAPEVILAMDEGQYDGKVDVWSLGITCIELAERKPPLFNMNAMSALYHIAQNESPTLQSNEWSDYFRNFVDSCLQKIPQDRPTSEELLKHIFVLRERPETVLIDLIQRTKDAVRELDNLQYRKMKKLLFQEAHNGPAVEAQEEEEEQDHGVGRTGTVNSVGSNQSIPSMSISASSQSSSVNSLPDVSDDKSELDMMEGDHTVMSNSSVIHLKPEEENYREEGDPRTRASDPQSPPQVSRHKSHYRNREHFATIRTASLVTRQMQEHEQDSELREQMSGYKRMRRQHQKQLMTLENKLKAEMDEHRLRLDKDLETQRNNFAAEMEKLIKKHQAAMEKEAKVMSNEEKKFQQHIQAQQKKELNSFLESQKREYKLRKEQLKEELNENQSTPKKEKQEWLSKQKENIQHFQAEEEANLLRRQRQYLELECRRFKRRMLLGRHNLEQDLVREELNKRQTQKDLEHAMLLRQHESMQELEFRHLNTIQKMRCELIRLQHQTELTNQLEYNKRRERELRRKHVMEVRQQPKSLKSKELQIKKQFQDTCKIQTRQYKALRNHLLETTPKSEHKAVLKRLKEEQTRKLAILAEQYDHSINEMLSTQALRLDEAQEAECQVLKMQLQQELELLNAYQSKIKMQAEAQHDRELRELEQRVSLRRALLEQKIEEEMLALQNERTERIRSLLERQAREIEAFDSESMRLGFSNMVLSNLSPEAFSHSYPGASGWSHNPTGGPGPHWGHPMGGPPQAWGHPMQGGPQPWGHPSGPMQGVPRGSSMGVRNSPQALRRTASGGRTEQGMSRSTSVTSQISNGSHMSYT

[5] = target: T2, Serine/threonine-protein kinase TAO1 (Homo sapiens); conditions: at 10 µM
[6] = target: T3, Serine/threonine-protein kinase TAO2 (Homo sapiens) (UniProt Q9UL54); conditions: at 1 µM
T3 sequence (whole entry): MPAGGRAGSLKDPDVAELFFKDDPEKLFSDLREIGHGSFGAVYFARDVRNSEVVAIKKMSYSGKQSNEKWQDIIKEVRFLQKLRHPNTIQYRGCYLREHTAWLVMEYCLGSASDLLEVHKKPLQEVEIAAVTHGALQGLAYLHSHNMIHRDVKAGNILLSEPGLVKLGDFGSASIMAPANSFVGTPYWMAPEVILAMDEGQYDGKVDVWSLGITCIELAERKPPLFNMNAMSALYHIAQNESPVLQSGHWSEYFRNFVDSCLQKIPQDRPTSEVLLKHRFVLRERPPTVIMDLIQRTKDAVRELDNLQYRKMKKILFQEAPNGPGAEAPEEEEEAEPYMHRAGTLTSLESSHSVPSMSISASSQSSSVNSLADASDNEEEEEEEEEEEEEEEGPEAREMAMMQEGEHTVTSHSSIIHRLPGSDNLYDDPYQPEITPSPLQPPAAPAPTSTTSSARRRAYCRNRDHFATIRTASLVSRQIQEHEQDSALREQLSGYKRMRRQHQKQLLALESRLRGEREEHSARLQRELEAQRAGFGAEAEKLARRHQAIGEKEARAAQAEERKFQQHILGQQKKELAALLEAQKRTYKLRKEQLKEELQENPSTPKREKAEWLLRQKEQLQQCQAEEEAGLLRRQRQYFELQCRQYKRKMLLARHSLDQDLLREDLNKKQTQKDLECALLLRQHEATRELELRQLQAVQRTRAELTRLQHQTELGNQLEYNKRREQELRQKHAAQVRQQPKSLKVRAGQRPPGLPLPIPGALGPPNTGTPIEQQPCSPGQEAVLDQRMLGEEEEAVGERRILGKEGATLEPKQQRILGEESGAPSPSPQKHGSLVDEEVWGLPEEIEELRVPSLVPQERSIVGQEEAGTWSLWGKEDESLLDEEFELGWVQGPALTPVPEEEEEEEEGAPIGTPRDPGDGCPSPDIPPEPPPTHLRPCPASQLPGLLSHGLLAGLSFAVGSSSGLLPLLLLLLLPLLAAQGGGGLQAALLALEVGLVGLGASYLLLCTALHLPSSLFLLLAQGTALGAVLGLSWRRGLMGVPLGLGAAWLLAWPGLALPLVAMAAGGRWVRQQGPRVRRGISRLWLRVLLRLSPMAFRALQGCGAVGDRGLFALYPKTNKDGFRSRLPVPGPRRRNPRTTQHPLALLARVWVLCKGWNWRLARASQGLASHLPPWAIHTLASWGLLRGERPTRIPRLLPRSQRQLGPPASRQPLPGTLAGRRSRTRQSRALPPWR

[7] = target: T3, Serine/threonine-protein kinase TAO2 (Homo sapiens); conditions: at 10 µM
[8] = target: T4, Serine/threonine-protein kinase TAO3 (Homo sapiens) (UniProt Q9H2K8); conditions: at 1 µM
T4 sequence (whole entry): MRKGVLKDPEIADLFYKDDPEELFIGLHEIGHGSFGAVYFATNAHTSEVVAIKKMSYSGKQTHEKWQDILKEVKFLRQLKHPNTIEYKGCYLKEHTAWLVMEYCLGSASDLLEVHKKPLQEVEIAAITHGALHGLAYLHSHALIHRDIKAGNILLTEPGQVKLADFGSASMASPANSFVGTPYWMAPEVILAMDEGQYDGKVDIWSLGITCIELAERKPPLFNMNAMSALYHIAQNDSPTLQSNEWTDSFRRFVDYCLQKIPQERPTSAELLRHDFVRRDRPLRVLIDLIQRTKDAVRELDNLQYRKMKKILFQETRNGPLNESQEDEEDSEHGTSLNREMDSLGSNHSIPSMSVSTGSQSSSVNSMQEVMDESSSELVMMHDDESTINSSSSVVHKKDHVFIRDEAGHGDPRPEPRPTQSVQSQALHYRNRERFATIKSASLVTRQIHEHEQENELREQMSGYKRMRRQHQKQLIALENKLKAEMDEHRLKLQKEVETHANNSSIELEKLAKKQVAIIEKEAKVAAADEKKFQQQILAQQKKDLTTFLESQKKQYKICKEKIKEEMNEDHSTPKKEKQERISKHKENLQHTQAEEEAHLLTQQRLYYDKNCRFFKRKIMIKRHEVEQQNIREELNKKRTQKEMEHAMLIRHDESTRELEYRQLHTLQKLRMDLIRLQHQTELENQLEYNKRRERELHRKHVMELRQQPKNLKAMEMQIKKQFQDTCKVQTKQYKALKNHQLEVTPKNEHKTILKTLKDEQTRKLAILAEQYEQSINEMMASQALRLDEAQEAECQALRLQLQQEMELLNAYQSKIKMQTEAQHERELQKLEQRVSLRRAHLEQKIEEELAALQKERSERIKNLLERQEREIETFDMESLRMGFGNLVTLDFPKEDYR

[9] = target: T4, Serine/threonine-protein kinase TAO3 (Homo sapiens); conditions: at 10 µM
[10] = target: T5, Serine/threonine-protein kinase TBK1 (Homo sapiens) (UniProt Q9UHD2); conditions: at 1 µM
T5 sequence (whole entry): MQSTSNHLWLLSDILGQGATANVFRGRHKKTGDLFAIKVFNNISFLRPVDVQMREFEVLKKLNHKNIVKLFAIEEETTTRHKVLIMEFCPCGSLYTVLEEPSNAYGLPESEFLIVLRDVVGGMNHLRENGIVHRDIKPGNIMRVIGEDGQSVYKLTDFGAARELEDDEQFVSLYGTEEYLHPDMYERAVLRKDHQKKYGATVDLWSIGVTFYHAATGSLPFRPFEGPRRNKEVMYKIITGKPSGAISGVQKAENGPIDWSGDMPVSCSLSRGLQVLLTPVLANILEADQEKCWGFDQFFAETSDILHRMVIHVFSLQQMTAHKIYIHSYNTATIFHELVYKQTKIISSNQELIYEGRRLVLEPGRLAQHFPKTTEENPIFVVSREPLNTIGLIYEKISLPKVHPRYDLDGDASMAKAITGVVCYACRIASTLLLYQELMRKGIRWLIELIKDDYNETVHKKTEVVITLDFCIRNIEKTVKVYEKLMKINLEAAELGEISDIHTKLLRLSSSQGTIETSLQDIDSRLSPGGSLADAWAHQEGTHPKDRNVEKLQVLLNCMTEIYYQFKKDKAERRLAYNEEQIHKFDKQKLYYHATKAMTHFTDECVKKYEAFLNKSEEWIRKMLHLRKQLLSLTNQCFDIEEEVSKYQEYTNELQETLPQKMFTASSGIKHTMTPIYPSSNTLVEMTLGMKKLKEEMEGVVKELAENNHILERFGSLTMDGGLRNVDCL

[11] = target: T5, Serine/threonine-protein kinase TBK1 (Homo sapiens); conditions: at 10 µM
[12] = target: T6, TGF-beta receptor type-1 (Homo sapiens) (UniProt P36897); conditions: at 1 µM
T6 sequence (whole entry): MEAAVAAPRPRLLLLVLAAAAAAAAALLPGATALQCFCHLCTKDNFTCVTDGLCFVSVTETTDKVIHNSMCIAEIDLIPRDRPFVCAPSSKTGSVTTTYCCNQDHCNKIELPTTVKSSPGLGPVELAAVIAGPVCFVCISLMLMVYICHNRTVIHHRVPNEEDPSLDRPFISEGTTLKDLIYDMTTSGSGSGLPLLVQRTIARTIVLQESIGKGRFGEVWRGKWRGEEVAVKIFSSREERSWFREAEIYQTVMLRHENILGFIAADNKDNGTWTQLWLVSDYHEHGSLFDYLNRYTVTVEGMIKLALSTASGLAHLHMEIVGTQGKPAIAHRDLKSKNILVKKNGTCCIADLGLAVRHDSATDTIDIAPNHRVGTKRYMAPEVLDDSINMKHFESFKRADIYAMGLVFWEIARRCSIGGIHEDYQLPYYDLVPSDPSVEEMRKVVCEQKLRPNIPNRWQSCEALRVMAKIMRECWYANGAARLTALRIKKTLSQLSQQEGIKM

[13] = target: T6, TGF-beta receptor type-1 (Homo sapiens); conditions: at 10 µM
[14] = target: T7, Inhibitor of nuclear factor kappa-B kinase subunit beta (Homo sapiens) (UniProt O14920); conditions: at 1 µM
T7 sequence (whole entry): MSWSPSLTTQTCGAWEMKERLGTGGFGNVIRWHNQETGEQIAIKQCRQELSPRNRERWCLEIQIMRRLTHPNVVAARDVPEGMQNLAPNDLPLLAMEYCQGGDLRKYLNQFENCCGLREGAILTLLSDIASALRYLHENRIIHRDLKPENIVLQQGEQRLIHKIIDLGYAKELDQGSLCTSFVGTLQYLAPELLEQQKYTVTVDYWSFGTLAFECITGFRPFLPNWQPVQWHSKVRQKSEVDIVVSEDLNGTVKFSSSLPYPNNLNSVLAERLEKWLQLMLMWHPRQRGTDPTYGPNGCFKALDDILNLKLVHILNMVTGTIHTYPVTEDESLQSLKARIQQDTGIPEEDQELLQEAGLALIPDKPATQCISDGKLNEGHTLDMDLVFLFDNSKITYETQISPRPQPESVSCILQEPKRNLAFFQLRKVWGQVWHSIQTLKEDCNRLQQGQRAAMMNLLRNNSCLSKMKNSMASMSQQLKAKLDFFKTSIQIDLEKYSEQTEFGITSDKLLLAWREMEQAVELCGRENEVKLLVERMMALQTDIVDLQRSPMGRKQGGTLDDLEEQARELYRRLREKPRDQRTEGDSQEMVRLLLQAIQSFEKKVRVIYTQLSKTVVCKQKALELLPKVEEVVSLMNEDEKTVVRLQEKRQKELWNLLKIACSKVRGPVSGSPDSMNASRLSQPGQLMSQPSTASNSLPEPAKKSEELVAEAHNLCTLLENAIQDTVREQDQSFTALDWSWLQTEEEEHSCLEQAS

[15] = target: T7, Inhibitor of nuclear factor kappa-B kinase subunit beta (Homo sapiens); conditions: at 10 µM
[16] = target: Insulin receptor (Homo sapiens) (UniProt P06213); conditions: at 1 µM
Sequence of Insulin receptor (Homo sapiens) (P06213 28-758 limits assumed): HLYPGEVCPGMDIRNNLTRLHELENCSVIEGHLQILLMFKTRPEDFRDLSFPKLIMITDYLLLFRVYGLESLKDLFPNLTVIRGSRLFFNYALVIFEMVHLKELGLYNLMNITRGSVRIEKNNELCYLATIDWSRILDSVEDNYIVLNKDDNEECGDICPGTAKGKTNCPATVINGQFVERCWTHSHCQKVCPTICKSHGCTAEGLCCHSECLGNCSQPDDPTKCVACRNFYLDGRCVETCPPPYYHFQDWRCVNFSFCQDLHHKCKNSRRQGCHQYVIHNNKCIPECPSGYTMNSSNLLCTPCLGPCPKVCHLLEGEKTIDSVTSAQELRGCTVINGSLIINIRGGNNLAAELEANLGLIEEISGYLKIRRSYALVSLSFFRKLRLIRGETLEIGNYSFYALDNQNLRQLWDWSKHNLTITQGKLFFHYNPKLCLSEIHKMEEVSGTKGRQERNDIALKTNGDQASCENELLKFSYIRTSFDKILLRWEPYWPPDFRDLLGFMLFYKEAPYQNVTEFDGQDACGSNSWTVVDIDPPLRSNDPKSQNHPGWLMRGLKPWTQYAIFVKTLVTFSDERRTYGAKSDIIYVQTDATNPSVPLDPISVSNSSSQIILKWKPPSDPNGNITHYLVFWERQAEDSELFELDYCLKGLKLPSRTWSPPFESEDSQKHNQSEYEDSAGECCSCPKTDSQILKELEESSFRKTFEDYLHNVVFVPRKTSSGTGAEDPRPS
Sequence of Insulin receptor (Homo sapiens) (P06213 763-1382 limits assumed): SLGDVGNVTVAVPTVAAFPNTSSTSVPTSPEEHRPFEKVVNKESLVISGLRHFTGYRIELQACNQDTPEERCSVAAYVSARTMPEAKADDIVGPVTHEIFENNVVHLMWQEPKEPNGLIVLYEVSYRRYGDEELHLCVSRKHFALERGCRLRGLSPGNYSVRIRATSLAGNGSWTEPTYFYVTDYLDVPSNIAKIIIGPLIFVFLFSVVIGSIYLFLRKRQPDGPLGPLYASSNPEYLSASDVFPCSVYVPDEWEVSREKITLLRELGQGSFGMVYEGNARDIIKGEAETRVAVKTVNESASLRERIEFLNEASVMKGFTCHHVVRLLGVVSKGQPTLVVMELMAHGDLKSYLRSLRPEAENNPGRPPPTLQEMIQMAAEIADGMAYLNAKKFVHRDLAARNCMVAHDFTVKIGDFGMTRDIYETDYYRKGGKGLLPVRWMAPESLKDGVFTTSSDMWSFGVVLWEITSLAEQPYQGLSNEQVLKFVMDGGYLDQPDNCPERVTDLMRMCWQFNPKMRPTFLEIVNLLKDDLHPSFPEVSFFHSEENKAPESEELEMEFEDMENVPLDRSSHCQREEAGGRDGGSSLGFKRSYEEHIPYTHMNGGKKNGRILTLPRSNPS

SMILES	residual activity [1]	residual activity [2]	residual activity [3]	residual activity [4]	residual activity [5]	residual activity [6]	residual activity [7]	residual activity [8]	residual activity [9]	residual activity [10]	residual activity [11]	residual activity [12]	residual activity [13]	residual activity [14]	residual activity [15]	residual activity [16]
O=c1cc(N2CCOCC2)oc2c1ccc1ccccc12	94%	93%	90%	102%	87%	98%	96%	98%	95%	77%	71%	89%	88%	96%	94%	108%
O=C1NC(=O)C(c2cn(CCCO)c3ncccc23)=C1c1cnccn1	96%	94%	81%	86%	69%			83%	77%	92%	67%					122%
